Over roughly 33,000 sequences, “e-score” has its median near -0.037; the highest 2% begin near 0.34. This excerpt belongs to a sample that is enriched for the highest values.
Each sequence was assayed against T1, GST-Rok (full length) (Bacillus subtilis subsp. subtilis str. …, UniProt O34857 1-191) (assay: protein binding microarray; Rok is a gene silencer of Bacillus subtilis; high values mean tight binding). Settings: protein: recombinant; tags: GST (pTH5325, pDEST15-Magic modified); dsDNA, one strand shown.
T1 sequence: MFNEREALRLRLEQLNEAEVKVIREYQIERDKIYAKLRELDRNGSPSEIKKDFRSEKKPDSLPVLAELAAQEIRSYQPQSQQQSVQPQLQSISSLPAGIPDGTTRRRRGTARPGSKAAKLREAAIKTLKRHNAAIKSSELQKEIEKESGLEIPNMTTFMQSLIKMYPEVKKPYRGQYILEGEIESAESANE
In short: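 Every oligonucleotide joins a 25-mer constant primer to a 35-mer variable part drawn from a de Bruijn sequence of order 10, so each non-palindromic 8-mer appears at least 32 times and each palindromic 8-mer 16 times. The preference for every 8-mer is reported as a unitless, rank-based enrichment score (E-score). This score spans 0.5 for the most favored 8-mer to −0.5 for the most disfavored.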

Q: AGGCACTG was tested. Which binding signal did it give?
A: -0.0252 E-score

Q: How did the binding signal turn out when GATGGGAA was run?
A: -0.056 E-score

Q: ATATATTG was tested. Which binding signal did it give?
A: 0.372 E-score

Q: AGAAGTAT was tested. Which binding signal did it give?
A: 0.334 E-score

Q: For AATGCACG, which binding signal is on record?
A: -0.0533 E-score

Q: How did the binding signal turn out when GTATACGA was run?
A: 0.179 E-score

Q: How did the binding signal turn out when AGTAGAAT was run?
A: 0.42 E-score

Q: With AAATAGAA as the sequence, how does the binding signal read?
A: 0.368 E-score

Q: How did the binding signal turn out when ATTGATCG was run?
A: 0.0726 E-score

Q: Which binding signal does the source give for TGCATTAA here?
A: 0.25 E-score

Q: For TAATTTAA, which binding signal is on record?
A: 0.356 E-score

Q: With GTCCAGAA as the sequence, how does the binding signal read?
A: -0.0598 E-score

Q: How did the binding signal turn out when AACTACGG was run?
A: 0.204 E-score

Q: With CGAGTTTC as the sequence, how does the binding signal read?
A: 0.0534 E-score

Q: For CAGTGGTA, which binding signal is on record?
A: 0.258 E-score

Q: Which binding signal does the source give for CGCCTTCA here?
A: 0.0118 E-score

Q: For ATAGCTAC, which binding signal is on record?
A: 0.333 E-score

Q: How did the binding signal turn out when CCCAGGCA was run?
A: -0.18 E-score

Q: Which binding signal does the source give for GCTAACGA here?
A: 0.123 E-score

Q: AAGGTAGG was tested. Which binding signal did it give?
A: 0.133 E-score

Q: Which binding signal does the source give for ATACATCA here?
A: 0.191 E-score

Q: With CTTACCTC as the sequence, how does the binding signal read?
A: 0.143 E-score

Q: With GTGGCCAC as the sequence, how does the binding signal read?
A: -0.123 E-score

Q: For CTCGAAAG, which binding signal is on record?
A: -0.0828 E-score

Q: How did the binding signal turn out when ATTATTTA was run?
A: 0.406 E-score

Q: CGGGCAGC was tested. Which binding signal did it give?
A: -0.142 E-score

Q: ATGGTATG was tested. Which binding signal did it give?
A: 0.0823 E-score

Q: For CGAGTTAG, which binding signal is on record?
A: 0.0866 E-score

Q: ATAGTAAT was tested. Which binding signal did it give?
A: 0.392 E-score

Q: CACATGTA was tested. Which binding signal did it give?
A: 0.284 E-score

Q: How did the binding signal turn out when ATGTTATA was run?
A: 0.35 E-score

Q: CTACAACA was tested. Which binding signal did it give?
A: 0.343 E-score

Q: With GACAATGA as the sequence, how does the binding signal read?
A: -0.0569 E-score

Q: How did the binding signal turn out when AGAACATG was run?
A: 0.223 E-score

Q: Which binding signal does the source give for GTATACCA here?
A: 0.311 E-score

Q: Which binding signal does the source give for GAACTATA here?
A: 0.289 E-score

Q: With AGTACTGG as the sequence, how does the binding signal read?
A: 0.156 E-score

Q: TAATATAA was tested. Which binding signal did it give?
A: 0.236 E-score

Q: Which binding signal does the source give for GGAATATA here?
A: 0.366 E-score

Q: For TCAACCAA, which binding signal is on record?
A: -0.0239 E-score

Q: Which binding signal does the source give for AGTACAAG here?
A: 0.217 E-score

Q: ACATAGAG was tested. Which binding signal did it give?
A: 0.00988 E-score

Q: AGAACTAA was tested. Which binding signal did it give?
A: 0.254 E-score

Q: With CCGGCAGC as the sequence, how does the binding signal read?
A: -0.14 E-score

Q: How did the binding signal turn out when ACCTATTG was run?
A: 0.182 E-score

Q: How did the binding signal turn out when AGTATATC was run?
A: 0.221 E-score

Q: How did the binding signal turn out when AACCATCC was run?
A: -0.0159 E-score

Q: Which binding signal does the source give for ACATCATC here?
A: -0.0524 E-score

Q: Which binding signal does the source give for GTAATCTA here?
A: 0.245 E-score

Q: For AATTATAG, which binding signal is on record?
A: 0.381 E-score

Q: With CATATGTA as the sequence, how does the binding signal read?
A: 0.338 E-score

Q: How did the binding signal turn out when GTGACGTA was run?
A: 0.0931 E-score

Q: How did the binding signal turn out when GAATTACC was run?
A: 0.216 E-score

Q: Which binding signal does the source give for CTTACAAG here?
A: -0.114 E-score

Q: How did the binding signal turn out when CCGTACAA was run?
A: 0.188 E-score

Q: How did the binding signal turn out when CAATTATG was run?
A: 0.175 E-score

Q: For TAAGCCTA, which binding signal is on record?
A: -0.0764 E-score

Q: How did the binding signal turn out when CTATACTC was run?
A: 0.137 E-score

Q: How did the binding signal turn out when CACATCTA was run?
A: 0.268 E-score

Q: With ACCGATAT as the sequence, how does the binding signal read?
A: 0.338 E-score

Q: ACAGTGTC was tested. Which binding signal did it give?
A: 0.114 E-score

Q: For ATGTACAA, which binding signal is on record?
A: 0.311 E-score

Q: With GATCTAAC as the sequence, how does the binding signal read?
A: 0.12 E-score

Q: AAAACTGT was tested. Which binding signal did it give?
A: -0.0241 E-score

Q: For ACAAACTA, which binding signal is on record?
A: 0.383 E-score

Q: Which binding signal does the source give for GTATGTGA here?
A: 0.247 E-score

Q: ACATTAAT was tested. Which binding signal did it give?
A: 0.245 E-score

Q: With CACTACTG as the sequence, how does the binding signal read?
A: -0.0214 E-score

Q: How did the binding signal turn out when AGTAACTA was run?
A: 0.421 E-score

Q: For CGTACAAA, which binding signal is on record?
A: 0.194 E-score

Q: With ATTGTACA as the sequence, how does the binding signal read?
A: 0.369 E-score

Q: How did the binding signal turn out when ATCTACGG was run?
A: 0.158 E-score

Q: How did the binding signal turn out when ATAGTCTC was run?
A: 0.0365 E-score

Q: How did the binding signal turn out when CTCATCCA was run?
A: 0.013 E-score

Q: ATAGTAAG was tested. Which binding signal did it give?
A: 0.282 E-score

Q: For GGCTTCAA, which binding signal is on record?
A: -0.0517 E-score

Q: With CAAATATG as the sequence, how does the binding signal read?
A: 0.194 E-score

Q: For ACTGTCAC, which binding signal is on record?
A: 0.011 E-score

Q: With GTACCTAC as the sequence, how does the binding signal read?
A: 0.353 E-score

Q: How did the binding signal turn out when AGTAGATC was run?
A: 0.324 E-score

Q: Which binding signal does the source give for ACATTCTC here?
A: 0.0677 E-score

Q: Which binding signal does the source give for AAGCAGAA here?
A: 0.142 E-score

Q: Which binding signal does the source give for CGGTAGAG here?
A: 0.0632 E-score

Q: For ATTCACGA, which binding signal is on record?
A: -0.0154 E-score

Q: ACGACCGC was tested. Which binding signal did it give?
A: 0.0315 E-score

Q: With CTATCCTA as the sequence, how does the binding signal read?
A: 0.0781 E-score

Q: For TCTTAAGA, which binding signal is on record?
A: 0.00924 E-score

Source: publication PMC6212790, “How bacterial xenogeneic silencer rok distinguishes foreign from self DNA in its resident genome”
